A short description of experiment [1]: anti-His antibody binders, primary screen, artefact control for SMM control protein annotation, biochemical, small-molecule microarray, 635 nm fluorescence (AID 1128).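 Note: score merges feature fluorescence with signal-to-noise for each printed compound spot.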 As to conditions: anti-His Alexa647 antibody binding, higher = more signal.
The test system of experiment [2] is Human papillomavirus type 1a E7 protein (residues 1-88). Kind of experiment: HPV1a E7 small-molecule binders, primary screen, biochemical, small-molecule microarray, residues 1-88, 635 nm (AID 1129). As to conditions: small-molecule microarray binding, fluorescence 635 nm; higher = more signal.
In experiment [3] the target is Focal adhesion kinase 1 (Homo sapiens) (UniProt Q05397). As to the kind of experiment: small-molecule microarray binders of FAK, primary screen, biochemical, 635/667 nm fluorescence, BSA, DTT (AID 1130).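 Note: composite of spot emission at 667 nm and signal to noise over triplicate slides.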 As to conditions: PTK2 binding, 635 nm fluorescence, higher = more signal.
Focal adhesion kinase 1 (Homo sapiens), sequence (Q05397 whole entry, looked up): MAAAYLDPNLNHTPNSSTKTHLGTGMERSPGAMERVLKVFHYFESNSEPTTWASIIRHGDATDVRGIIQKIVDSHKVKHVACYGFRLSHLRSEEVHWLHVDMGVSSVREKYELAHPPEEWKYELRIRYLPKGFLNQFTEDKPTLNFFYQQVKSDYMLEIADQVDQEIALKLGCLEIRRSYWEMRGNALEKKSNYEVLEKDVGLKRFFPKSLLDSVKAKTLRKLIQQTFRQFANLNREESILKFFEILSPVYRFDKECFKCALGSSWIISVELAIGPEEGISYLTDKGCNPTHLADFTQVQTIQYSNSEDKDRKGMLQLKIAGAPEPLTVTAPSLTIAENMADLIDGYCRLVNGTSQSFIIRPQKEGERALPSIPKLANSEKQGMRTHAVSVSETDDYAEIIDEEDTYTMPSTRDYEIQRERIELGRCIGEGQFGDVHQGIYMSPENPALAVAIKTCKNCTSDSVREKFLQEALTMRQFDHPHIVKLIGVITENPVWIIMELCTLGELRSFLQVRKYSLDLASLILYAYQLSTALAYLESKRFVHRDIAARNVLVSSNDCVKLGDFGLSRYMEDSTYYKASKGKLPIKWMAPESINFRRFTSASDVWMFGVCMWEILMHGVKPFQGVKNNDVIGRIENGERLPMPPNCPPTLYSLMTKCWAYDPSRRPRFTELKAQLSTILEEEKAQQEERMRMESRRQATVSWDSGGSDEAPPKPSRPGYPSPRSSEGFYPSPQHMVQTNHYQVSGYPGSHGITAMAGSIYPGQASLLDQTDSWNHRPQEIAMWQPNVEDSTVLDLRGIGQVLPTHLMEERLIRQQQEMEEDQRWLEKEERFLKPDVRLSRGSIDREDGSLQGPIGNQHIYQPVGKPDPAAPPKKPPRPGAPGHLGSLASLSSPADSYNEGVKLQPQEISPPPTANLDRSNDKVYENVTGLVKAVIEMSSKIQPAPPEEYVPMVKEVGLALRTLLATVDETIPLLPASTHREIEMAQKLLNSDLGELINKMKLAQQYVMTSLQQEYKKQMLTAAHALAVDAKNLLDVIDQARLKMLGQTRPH
Experiment [4] relates to Fibrinogen (Alexa647-labelled). Kind of experiment: fibrinogen binders on compound microarrays, profiling panel, artefact control for SMM control-protein annotation, biochemical, small-molecule microarray, 635/667 nm fluorescence (AID 1131).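 Note: z-score merges 667 nm fluorescence with per-spot signal-to-noise over triplicate slides.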 As to conditions: fibrinogen-A647 binding fluorescence, higher = more signal.
The target of experiment [5] is Follistatin (Homo sapiens) (UniProt P19883). As to the kind of experiment: follistatin binders on small-molecule microarrays, primary screen, biochemical, small-molecule microarray, 635/667 nm fluorescence (AID 1132). As to conditions: FST binding, 635 nm fluorescence, higher = more signal.
Follistatin (Homo sapiens), sequence (P19883 whole entry, looked up): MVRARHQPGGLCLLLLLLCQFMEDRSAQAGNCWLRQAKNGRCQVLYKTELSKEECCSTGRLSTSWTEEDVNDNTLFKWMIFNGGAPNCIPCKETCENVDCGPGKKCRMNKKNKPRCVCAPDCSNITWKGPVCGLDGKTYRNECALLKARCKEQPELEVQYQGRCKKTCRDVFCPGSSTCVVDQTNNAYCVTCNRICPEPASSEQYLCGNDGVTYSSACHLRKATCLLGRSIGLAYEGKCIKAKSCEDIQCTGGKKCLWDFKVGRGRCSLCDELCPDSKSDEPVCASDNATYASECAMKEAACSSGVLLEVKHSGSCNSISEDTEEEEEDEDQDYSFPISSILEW
Experiment [6] has as its target Fibroblast growth factor 2 (Homo sapiens) (UniProt P09038). As to the kind of experiment: FGF2 binders on small-molecule microarrays, primary screen, biochemical, small-molecule microarray, 635/667 nm fluorescence (AID 1133). As to conditions: small-molecule microarray binding, FGF2, fluorescence 635/667; higher = more signal.
Experiment [7] in a line: mitochondrial membrane potential change in A549 cells, profiling panel, cell-based, JC-1 fluorescence, basal, 24 h, 100 nL (AID 1138).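 Note: A549 lung adenocarcinoma cells under basal conditions with no added stimulus; test concentration not given here.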 As to conditions: higher = more signal.
The subject of experiment [8] is Lefty1. Kind of experiment: Lefty1 binders on small-molecule microarrays, primary screen, biochemical, small-molecule microarray, 635/667 nm fluorescence (AID 1139). As to conditions: small-molecule microarray binding, fluorescence 635/667; higher = more signal.
The subject of experiment [9] is wheat germ agglutinin (Triticum aestivum), Alexa647-labelled. As to the kind of experiment: wheat germ agglutinin binders on compound microarrays, profiling panel, artefact control for SMM control-protein annotation, biochemical, small-molecule microarray, 635/667 nm fluorescence (AID 1140).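 Note: score merges 667 nm feature emission with signal to noise over triplicate slides.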 As to conditions: WGA-A647 binding, 635 nm fluorescence, higher = more signal.

In experiment [10] the target is Luciferin 4-monooxygenase (Photinus pyralis) (UniProt P08659). As to the kind of experiment: firefly luciferase enzyme inhibitors, primary screen, biochemical, luminescence, purified enzyme, 2006 set (AID 1141).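 Note: cell-free assay with purified firefly luciferase at 100 ng per well in PBS; test concentration not given here.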 As to conditions: SteadyGlo luminescence, 30 min, higher = more signal, called active from +8 up or from −8 down.
Luciferin 4-monooxygenase (Photinus pyralis), sequence (P08659 whole entry, looked up): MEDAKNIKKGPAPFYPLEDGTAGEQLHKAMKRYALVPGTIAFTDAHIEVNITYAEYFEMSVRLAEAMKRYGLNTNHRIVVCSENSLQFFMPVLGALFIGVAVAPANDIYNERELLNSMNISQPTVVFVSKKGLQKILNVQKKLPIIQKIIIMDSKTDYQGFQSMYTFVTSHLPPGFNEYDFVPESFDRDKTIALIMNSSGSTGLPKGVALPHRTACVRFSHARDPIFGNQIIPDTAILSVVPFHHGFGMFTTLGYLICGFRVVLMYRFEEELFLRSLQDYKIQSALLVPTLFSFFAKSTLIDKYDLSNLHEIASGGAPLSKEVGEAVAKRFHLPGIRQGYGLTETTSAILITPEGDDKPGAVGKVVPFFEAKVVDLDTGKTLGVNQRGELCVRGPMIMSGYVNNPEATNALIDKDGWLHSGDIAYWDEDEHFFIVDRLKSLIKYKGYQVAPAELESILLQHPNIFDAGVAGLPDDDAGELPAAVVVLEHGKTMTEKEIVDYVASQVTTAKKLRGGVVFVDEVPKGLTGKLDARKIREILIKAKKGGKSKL

This passage reports composite z-score and z-score results from PubChem BioAssay.

SMILES strings stand for the structures. Active and inactive are the calls of the source.

Fibroblast growth factor 2 (Homo sapiens), sequence (P09038 whole entry, looked up): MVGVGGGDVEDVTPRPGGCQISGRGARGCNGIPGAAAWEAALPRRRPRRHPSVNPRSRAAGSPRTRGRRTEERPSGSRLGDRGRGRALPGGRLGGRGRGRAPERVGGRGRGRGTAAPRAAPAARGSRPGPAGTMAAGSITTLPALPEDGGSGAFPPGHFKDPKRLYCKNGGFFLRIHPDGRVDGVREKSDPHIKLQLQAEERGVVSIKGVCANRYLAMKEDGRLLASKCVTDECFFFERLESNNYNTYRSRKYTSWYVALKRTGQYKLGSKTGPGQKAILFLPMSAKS

For the molecule `C=C(CCCC)/C(=C/C[C@@H](OC(C)=O)c1ccc(CO)o1)c1cnc2ccccc2c1`, the composite z-score was determined as 1.12 in experiment [1]; 1.21 in [2]; 0.119 in [3]; 0.948 in experiment [4]; 1.31 in [5]; 1.54 in [6]. Besides, the composite z-score in experiment [8] was 1.51; in experiment [9] it was 1.27. The z-score in experiment [7] is -0.587; in experiment [10], -3.09 (inactive).

In the case of `COc1ccc(C(O)C2C=CC3C(=O)NC(=O)C3N2Nc2ccc(Cl)cc2Cl)c2ccccc12` (stereo not given), the composite z-score was 1.54 in experiment [1]; 1.15 in experiment [2]; 0.486 in [3]; 0.925 in experiment [4]; 0.797 in experiment [5]; -0.19 in experiment [6]. Besides, the results for the composite z-score in [8] and in experiment [9] were -0.0846 and 1.19, respectively. The z-score in experiment [7] is -0.209; in experiment [10] it was -1.93 (inactive).

As to `CC=CC(O)C1C=CC2C(=O)NC(=O)C2N1Nc1ccc(Cl)cc1Cl` (stereo not given), the composite z-score is 1.78 in [1]; -0.352 in [2]; -0.288 in experiment [3]; -0.419 in experiment [4]; 1.04 in experiment [5]; -0.0658 in experiment [6]. Further, the composite z-score in [8] is 0.15; in experiment [9], 0.898. Also, the z-score in experiment [7] was 0.099; in experiment [10] it was -0.158 (inactive).

As for `CCCCC(O)C1C=CC2C(=O)N(c3ccccc3)C(=O)C2N1Nc1ccc(C#N)cc1` (stereo not given), the composite z-score in [1] turned out to be 0.584; in experiment [2], 1.13; in experiment [3], 0.764; in [4], 0.981; in [5], 0.0191; in [6] it was 0.0696. Besides, the composite z-score in [8] is -0.295; in [9], 0.819. Also, the z-score in [7] was 0.0808; in experiment [10], -1.45 (inactive).

With `C=CCN1Cc2ccccc2[C@H]2OC(c3ccc(OCCCO)cc3)=N[C@@]2(CCS(=O)(=O)c2ccccc2)C1=O`, the composite z-score amounted to 2.05 in experiment [1]; 1.22 in experiment [2]; 0.621 in [3]; 0.0869 in [4]; 1.37 in experiment [5]; 1.37 in experiment [6]. Further, the values for the composite z-score in experiment [8] and in experiment [9] were 0.507 and 0.77, respectively. In addition, the z-score in experiment [7] is 0.35; in experiment [10], -0.884 (inactive).

In the case of `NC(=O)NCC#Cc1ccc2c(c1)[C@]1(C(=O)N2)[C@H](c2ccc(OCCO)cc2)N2[C@H](c3ccccc3)[C@H](c3ccccc3)OC(=O)[C@H]2[C@@H]1C(=O)O`, the composite z-score is 1.21 in [1]; -1.59 in [2]; -0.333 in experiment [3]; 0.755 in experiment [4]; -0.044 in experiment [5]; -0.498 in [6]. The composite z-score is -0.601 in experiment [8] and 1.22 in [9]. For the same molecule, the z-score in experiment [7] was -1.15; in experiment [10], -1.6 (inactive).

In the case of `COc1ccc(C(O)C2C=CC3C(=O)N(c4ccccc4)C(=O)C3N2Nc2ccc(C#N)cc2)cc1OCc1ccccc1` (stereo not given), the composite z-score in experiment [1] was 1.86; in [2] it was 1.21; in experiment [3], 1.3; in experiment [4], 0.506; in experiment [5] it was 0.636; in [6] it was -0.529. The results for the composite z-score in [8] and in experiment [9] were -0.56 and 1.15, respectively. In addition, the figures for the z-score in experiment [7] and in [10] were 0.399 and 0.188 (inactive), respectively.

Regarding `COc1ccc([Si](C)(C)[C@H]2[C@H](CC(=O)N3Cc4ccccc4C[C@H]3CO)O[C@@]3(C(=O)N(c4ccccc4)c4ccccc43)[C@@H]2C)cc1`, the composite z-score in [1] is 1.27; in [2], 1.19; in [3] it was 0.0758; in [4] it was 0.96; in experiment [5] it was 1.37; in experiment [6], 1.64. Moreover, the composite z-score in [8] was determined as 1.48; in experiment [9] it was 0.771. The results for the z-score in experiment [7] and in experiment [10] were 1.78 and 0.16 (inactive), respectively.

Turning to `C=C(/C(=C/C[C@@H](OC(C)=O)c1cccc(OCCO)c1)c1cnc2ccccc2c1)C(C)C`, the composite z-score in experiment [1] was 0.607; in experiment [2], 0.472; in [3], 0.138; in experiment [4], -0.31; in experiment [5] it was 1.5; in experiment [6], 1.68. The composite z-score in [8] worked out at 1.55; in [9] it was 1.07. Further, the z-score in experiment [7] is 0.41; in experiment [10] it was -0.614 (inactive).

Consider `COc1cc(C(O)C2C=CC3C(=O)N(c4ccccc4)C(=O)C3N2Nc2ccccc2)cc(OC)c1OC` (stereo not given), for which the composite z-score was 1.04 in experiment [1]; 1.21 in [2]; 0.655 in experiment [3]; 1 in [4]; 1.14 in experiment [5]; -0.085 in experiment [6]. For the same molecule, the composite z-score in experiment [8] is -0.383; in [9], 1.24. Further, the z-score in experiment [7] is -0.193; in experiment [10], -0.171 (inactive).

As for `O=C(N1CCOCC1)[C@@]1(Cc2ccccc2)COC(c2ccc(OCCCO)cc2)=N1`, the composite z-score in [1] was 2.69; in experiment [2], 1.23; in experiment [3], 0.674; in experiment [4], 0.767; in experiment [5] it was -0.119; in experiment [6], -0.445. The composite z-score was -1.1 in experiment [8] and 0.603 in [9]. Moreover, the z-score in experiment [7] is -1.04; in experiment [10], -0.276 (inactive).

On to `O=C1O[C@@H](c2ccccc2)[C@@H](c2ccccc2)N2[C@@H](c3ccc(OCCO)cc3)[C@]3(C(=O)Nc4ccc(C#CC5(O)CCCCCC5)cc43)[C@@H](C(=O)Nc3nc4ccccc4s3)[C@H]12`, for which the composite z-score in experiment [1] came to 0.0141; in [2], 1.24; in experiment [3] it was 0.676; in [4] it was 0.964; in experiment [5], 1.33; in experiment [6], 1.54. The composite z-score in experiment [8] was 1.22; in [9], 1.09. Further, the z-score is -2.12 in experiment [7] and -2.6 (inactive) in experiment [10].

With `O=C1O[C@@H](c2ccccc2)[C@@H](c2ccccc2)N2[C@@H](c3ccc(OCCO)cc3)[C@]3(C(=O)Nc4ccc(C#CC5(O)CCCCCC5)cc43)[C@@H](C(=O)O)[C@H]12`, the composite z-score stood at 2.8 in experiment [1]; 1.18 in experiment [2]; 1.24 in [3]; 0.832 in experiment [4]; 0.776 in [5]; 0.155 in experiment [6]. Further, the values for the composite z-score in experiment [8] and in experiment [9] were 0.68 and 0.601, respectively. Moreover, the figures for the z-score in experiment [7] and in experiment [10] were 0.741 and -2.86 (inactive), respectively.
